The other results are listed elsewhere or left out. The hit rate among all sequences tested is not known here.
B1: HC767 (peptide)
chain: CANSSPPVVPAGNASASA
B2: HC1169 (peptide)
chain: CAGVWRVDGIAGNASASA
B3: HC1961 (peptide)
chain: CANCTTPCSGAGNASASA
B4: HC1167 (peptide)
chain: CARGYKGVWRAGNASASA
B5: FS-1716 (peptide)
chain: CARHRKNVDRAGNASASA
B6: NG5 (peptide)
chain: CAMKYEIASEAGNASASA
B7: FS-1953 (peptide)
chain: CARHARNVDRAGNASASA
B8: FS-2210 (peptide)
chain: CARHARFGKKAGNASASA
B9: FS-2356 (peptide)
chain: CARPAREVDRAGNASASA
B10: FS-3155 (peptide)
chain: CARHARQASEAGNASASA
B11: FS-2469 (peptide)
chain: CARVARTVDRAGNASASA
B12: HC1859 (peptide)
chain: CATPPCSGSWAGNASASA
B13: HC522 (peptide)
chain: CAFLLLADARAGNASASA
B14: HC972 (peptide)
chain: CAPLLYRLGAAGNASASA
B15: HC1440 (peptide)
chain: CAMAKNEVFCAGNASASA
B16: HC312 (peptide)
chain: CAGCNCSIYPAGNASASA
B17: FS-1537 (peptide)
chain: CAIVARNHRDAGNASASA
B18: FS-805 (peptide)
chain: CAITARYHRDAGNASASA
B19: FS-1337 (peptide)
chain: CAHKHRSNRQAGNASASA
B20: FS-1400 (peptide)
chain: CARKPKRKRWAGNASASA
B21: FS-1604 (peptide)
chain: CAPWNRKNRQAGNASASA
B22: HC1913 (peptide)
chain: CATTPCSGRWAGNASASA
B23: FS-193 (peptide)
chain: CASKRRDKRWAGNASASA
B24: FS-1456 (peptide)
chain: CAGKRRSRRQAGNASASA
B25: FS-1261 (peptide)
chain: CARKPRVKRPAGNASASA
B26: FS-3138 (peptide)
chain: CASSRRDSSWAGNASASA
B27: HC1151 (peptide)
chain: CAWDWICEVLAGNASASA
B28: HC847 (peptide)
chain: CAIPFYGKAIAGNASASA
B29: HC1628 (peptide)
chain: CAGGRAAICGAGNASASA
B30: HC1563 (peptide)
chain: CATRDPTTPLAGNASASA
B31: HC1601 (peptide)
chain: CAPIIQRLHGAGNASASA
B32: FS-1487 (peptide)
chain: CASKRRARRQAGNASASA
B33: HC2161 (peptide)
chain: CANVVTSTWVAGNASASA
B34: FS-698 (peptide)
chain: CANVVRARRQAGNASASA
B35: FS-1412 (peptide)
chain: CASKRRSRRQAGNASASA
B36: HC1417 (peptide)
chain: CAPPHSAKSKAGNASASA
B37: HC1930 (peptide)
chain: CATTPCSGSVAGNASASA
B38: HC194 (peptide)
chain: CAKARRPEGRAGNASASA
B39: HC888 (peptide)
chain: CANTCVTQTVAGNASASA
B40: HC1054 (peptide)
chain: CAIASLMAFTAGNASASA
B41: FS-2190 (peptide)
chain: CARTKRSAFFAGNASASA
B42: FS-1689 (peptide)
chain: CARDDRSTSFAGNASASA
B43: FS-2823 (peptide)
chain: CARTKKAKMKAGNASASA
B44: DV6 (peptide)
chain: CAGLKRGGAKAGNASASA
B45: FS-3107 (peptide)
chain: CARTKRLAIFAGNASASA
B46: FS-2313 (peptide)
chain: CARTKRDYDFAGNASASA
B47: FS-1976 (peptide)
chain: CARTKRYFAKAGNASASA
B48: FS-2314 (peptide)
chain: CARTKRLTAQAGNASASA

Target: furin, P09958
Assay: furin cleavage Z-score vs untreated control; higher = more cleavage, active = 3.5 or more, inactive = 1 or less, 8 variable residues between constant flanks
How it was run: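 Sequencing of released DNA, tagged with adapters by PCR, gave read counts used as abundance. That DNA was freed when purified furin cut N-terminally bead-bound 8-mer peptides fused to a cDNA oligonucleotide, in 0.01 ml reactions at 1:10 enzyme:substrate in 50 mM HEPES pH 7.5 with CaCl2 and NaCl, lasting 7.5, 15 or 30 min. The cleavage Z-score was the lowess-adjusted log count versus furin-free reactions, scaled by median absolute deviation.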

Sequence of furin, P09958 (P09958 whole entry): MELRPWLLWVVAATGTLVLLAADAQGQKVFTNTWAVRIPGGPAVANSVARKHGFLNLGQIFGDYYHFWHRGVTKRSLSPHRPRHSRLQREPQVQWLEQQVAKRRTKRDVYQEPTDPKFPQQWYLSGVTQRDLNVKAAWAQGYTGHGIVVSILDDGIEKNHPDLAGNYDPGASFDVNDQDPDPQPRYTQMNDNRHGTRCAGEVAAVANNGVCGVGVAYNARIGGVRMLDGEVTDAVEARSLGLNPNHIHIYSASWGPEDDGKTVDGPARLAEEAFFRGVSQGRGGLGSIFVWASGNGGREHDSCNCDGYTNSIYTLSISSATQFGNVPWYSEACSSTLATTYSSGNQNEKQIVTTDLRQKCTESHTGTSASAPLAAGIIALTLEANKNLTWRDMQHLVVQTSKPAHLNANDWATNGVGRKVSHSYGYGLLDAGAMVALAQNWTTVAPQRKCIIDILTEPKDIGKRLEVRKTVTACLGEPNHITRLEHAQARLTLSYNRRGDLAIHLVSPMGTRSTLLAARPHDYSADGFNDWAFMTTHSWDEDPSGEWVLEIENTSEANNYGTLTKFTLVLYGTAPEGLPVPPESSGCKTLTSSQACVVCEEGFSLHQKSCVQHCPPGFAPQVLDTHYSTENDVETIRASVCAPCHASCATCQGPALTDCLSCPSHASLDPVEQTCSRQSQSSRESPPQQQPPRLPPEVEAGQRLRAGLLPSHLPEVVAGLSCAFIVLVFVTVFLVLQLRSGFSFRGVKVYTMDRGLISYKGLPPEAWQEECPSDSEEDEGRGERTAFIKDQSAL

Row | Sequence | furin cleavage Z-score (7.5 min) | furin cleavage Z-score (15 min) | furin cleavage Z-score (30 min)
1 | B1 | -0.356 (inactive) | 1.59 | -0.293 (inactive)
2 | B2 | -0.937 (inactive) | 0.416 (inactive) | -0.826 (inactive)
3 | B3 | -0.578 (inactive) | -3.89 (inactive) | 1.28
4 | B4 | 0.51 (inactive) | 0.617 (inactive) | -0.00561 (inactive)
5 | B5 | -0.386 (inactive) | 1.53 | 1.32
6 | B6 | -0.26 (inactive) | -1.67 (inactive) | 0.146 (inactive)
7 | B7 | 6.92 (active) | 10.7 (active) | 9.36 (active)
8 | B8 | 0.851 (inactive) | -1.52 (inactive) | 1.21
9 | B9 | 5.34 (active) | 5.29 (active) | 4.96 (active)
10 | B10 | 1.74 | 4.48 (active) | 5.03 (active)
11 | B11 | 5.8 (active) | 7.75 (active) | 8.43 (active)
12 | B12 | -0.56 (inactive) | -0.533 (inactive) | -0.721 (inactive)
13 | B13 | -0.934 (inactive) | -0.696 (inactive) | -0.66 (inactive)
14 | B14 | 0.619 (inactive) | -1.01 (inactive) | 0.0559 (inactive)
15 | B15 | 0.471 (inactive) | 0.162 (inactive) | 0.531 (inactive)
16 | B16 | 0.264 (inactive) | -0.894 (inactive) | 0.418 (inactive)
17 | B17 | 4.29 (active) | 3.17 | 2.88
18 | B18 | 2.27 | 3.38 | 4.17 (active)
19 | B19 | 1.05 | 3.88 (active) | 1.67
20 | B20 | 8.47 (active) | 10.9 (active) | 7.59 (active)
21 | B21 | -0.25 (inactive) | 0.846 (inactive) | 3.14
22 | B22 | -1.94 (inactive) | 0.288 (inactive) | -0.595 (inactive)
23 | B23 | 8.33 (active) | 9.38 (active) | 9.36 (active)
24 | B24 | 9.9 (active) | 10.6 (active) | 6.67 (active)

Row | Sequence | furin cleavage Z-score (7.5 min) | furin cleavage Z-score (15 min) | furin cleavage Z-score (30 min)
25 | B25 | 1.31 | 0.832 (inactive) | 1.57
26 | B26 | -0.452 (inactive) | -0.483 (inactive) | -0.978 (inactive)
27 | B27 | -0.473 (inactive) | 1.19 | 1.97
28 | B28 | -0.737 (inactive) | -1.38 (inactive) | 0.0496 (inactive)
29 | B29 | -1.4 (inactive) | -1.23 (inactive) | -0.629 (inactive)
30 | B30 | 0.197 (inactive) | -2.67 (inactive) | -1.41 (inactive)
31 | B31 | -1.06 (inactive) | -0.433 (inactive) | -1.21 (inactive)
32 | B32 | 7.99 (active) | 8.93 (active) | 6.94 (active)
33 | B33 | -0.344 (inactive) | 0.91 (inactive) | 0.172 (inactive)
34 | B34 | 12.8 (active) | 12 (active) | 10.3 (active)
35 | B35 | 8.55 (active) | 8.01 (active) | 5.96 (active)
36 | B36 | -1.76 (inactive) | -0.582 (inactive) | -0.397 (inactive)
37 | B37 | 0.2 (inactive) | 0.581 (inactive) | 1.22
38 | B38 | -0.782 (inactive) | -1.19 (inactive) | -0.268 (inactive)
39 | B39 | -0.737 (inactive) | -1.07 (inactive) | -1.56 (inactive)
40 | B40 | -0.654 (inactive) | -1.12 (inactive) | 0.0832 (inactive)
41 | B41 | 7.39 (active) | 8.86 (active) | 9.07 (active)
42 | B42 | 1.2 | -0.677 (inactive) | 2.85
43 | B43 | -1.45 (inactive) | -0.415 (inactive) | -0.644 (inactive)
44 | B44 | 0.716 (inactive) | 0.513 (inactive) | -0.692 (inactive)
45 | B45 | 3.35 | 5.86 (active) | 5.79 (active)
46 | B46 | 5.48 (active) | 7.94 (active) | 9.08 (active)
47 | B47 | 0.407 (inactive) | 1.7 | 4.11 (active)
48 | B48 | -0.31 (inactive) | 0.417 (inactive) | 1.3

From the supplement of paper PMC3545927
